Drawing on PubChem BioAssay, this text covers composite z-score and z-score for 17 compounds.

Activity calls are given as the source filed them.

The subject of experiment [1] is PRMT1 (protein arginine N-methyltransferase 1). Description: PRMT1 binders on small-molecule microarrays, primary screen, biochemical, small-molecule microarray, 635 nm fluorescence (AID 1088).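 Also: binding of Prmt1 protein to compounds spotted on small-molecule microarray slides.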 The conditions noted are these: small-molecule microarray binding, higher = more signal.
Experiment [2] can be described thus: yeast growth modulation, basal conditions, primary screen, YJM789 clinical isolate, OD600, 24 h (AID 1089).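 Also: growth of clinical yeast isolate S. cerevisiae YJM 789 seeded 1000 cells per well; test concentration not given here.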 The conditions noted are these: S. cerevisiae YJM789 growth, higher = more signal, called active from +8 up or from −8 down.
Experiment [3] can be described thus: fission yeast growth modulation, primary screen, strain 972, OD600, 24 h, no modulator (AID 1090).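 Also: basal condition with compound alone and no growth modifier present; test concentration not given here.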 The conditions noted are these: S. pombe 972 growth, higher = more signal, called active from +8 up or from −8 down.
Experiment [4] in a line: S. cerevisiae growth modulation with rapamycin, primary screen, strain BY4716, OD600, 96 h (AID 1091). Also: test concentration not given here. The conditions noted are these: higher = more signal, called active from +8 up or from −8 down.
For experiment [5], the target named is Torsin-1A-interacting protein 2 (Homo sapiens) (UniProt Q8NFQ8). Description: LULL1 binders on small-molecule microarray, primary screen, cell lysate, human LULL1 lysate, 635/667 nm fluorescence (AID 1092).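 Also: probe is lysate of COS7 cells overexpressing human LULL1; score merges per-feature 667 nm fluorescence with signal-to-noise.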 The conditions noted are these: hLULL1 lysate binding, 635 nm fluorescence, higher = more signal.
A short description of experiment [6]: E. coli growth modulation, two-sided OD650, primary screen, E. coli filamentation project, strain DRC41, 24 h (AID 1093).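 Also: MC1000 strain lacking acrAB efflux and sulA so SOS filamentation is blocked; test concentration not given here.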 The conditions noted are these: OD650, 24 h, higher = more signal, called active from +8 up or from −8 down.
Experiment [7] can be described thus: small-molecule microarray binders of probe aLefty2, primary screen, biochemical, biotinylated probe, 635/667 nm fluorescence (AID 1094).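 Also: score merges spot fluorescence near 667 nm with spot signal-to-noise ratio.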 The conditions noted are these: higher = more signal.
For experiment [8], the system named is Noggin (protein binding on small-molecule microarray). Description: Noggin binders on small-molecule microarray, primary screen, biochemical, 635/667 nm fluorescence (AID 1095).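 Also: score merges 667 nm feature fluorescence with signal to noise over triplicate slides.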 The conditions noted are these: 635 nm fluorescence, higher = more signal.
Experiment [9] addresses Neurogenic locus notch homolog protein 3 (Homo sapiens) (UniProt Q9UM47). Description: NOTCH3 binders on small-molecule microarray, primary screen, biochemical, 635/667 nm fluorescence (AID 1096). The conditions noted are these: NOTCH3 binding, 635 nm fluorescence, higher = more signal.
Experiment [10] is described as follows: small-molecule microarray binders of probe aEGFR, primary screen, biochemical, biotinylated probe, 635/667 nm fluorescence (AID 1097).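 Also: probe is a biotinylated anti-EGFR antibody binding compounds printed on slides; score combines fluorescence near 667 nm and signal to noise of each spot.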 The conditions noted are these: higher = more signal.

Chain of Neurogenic locus notch homolog protein 3 (Homo sapiens) (Q9UM47 whole entry, looked up): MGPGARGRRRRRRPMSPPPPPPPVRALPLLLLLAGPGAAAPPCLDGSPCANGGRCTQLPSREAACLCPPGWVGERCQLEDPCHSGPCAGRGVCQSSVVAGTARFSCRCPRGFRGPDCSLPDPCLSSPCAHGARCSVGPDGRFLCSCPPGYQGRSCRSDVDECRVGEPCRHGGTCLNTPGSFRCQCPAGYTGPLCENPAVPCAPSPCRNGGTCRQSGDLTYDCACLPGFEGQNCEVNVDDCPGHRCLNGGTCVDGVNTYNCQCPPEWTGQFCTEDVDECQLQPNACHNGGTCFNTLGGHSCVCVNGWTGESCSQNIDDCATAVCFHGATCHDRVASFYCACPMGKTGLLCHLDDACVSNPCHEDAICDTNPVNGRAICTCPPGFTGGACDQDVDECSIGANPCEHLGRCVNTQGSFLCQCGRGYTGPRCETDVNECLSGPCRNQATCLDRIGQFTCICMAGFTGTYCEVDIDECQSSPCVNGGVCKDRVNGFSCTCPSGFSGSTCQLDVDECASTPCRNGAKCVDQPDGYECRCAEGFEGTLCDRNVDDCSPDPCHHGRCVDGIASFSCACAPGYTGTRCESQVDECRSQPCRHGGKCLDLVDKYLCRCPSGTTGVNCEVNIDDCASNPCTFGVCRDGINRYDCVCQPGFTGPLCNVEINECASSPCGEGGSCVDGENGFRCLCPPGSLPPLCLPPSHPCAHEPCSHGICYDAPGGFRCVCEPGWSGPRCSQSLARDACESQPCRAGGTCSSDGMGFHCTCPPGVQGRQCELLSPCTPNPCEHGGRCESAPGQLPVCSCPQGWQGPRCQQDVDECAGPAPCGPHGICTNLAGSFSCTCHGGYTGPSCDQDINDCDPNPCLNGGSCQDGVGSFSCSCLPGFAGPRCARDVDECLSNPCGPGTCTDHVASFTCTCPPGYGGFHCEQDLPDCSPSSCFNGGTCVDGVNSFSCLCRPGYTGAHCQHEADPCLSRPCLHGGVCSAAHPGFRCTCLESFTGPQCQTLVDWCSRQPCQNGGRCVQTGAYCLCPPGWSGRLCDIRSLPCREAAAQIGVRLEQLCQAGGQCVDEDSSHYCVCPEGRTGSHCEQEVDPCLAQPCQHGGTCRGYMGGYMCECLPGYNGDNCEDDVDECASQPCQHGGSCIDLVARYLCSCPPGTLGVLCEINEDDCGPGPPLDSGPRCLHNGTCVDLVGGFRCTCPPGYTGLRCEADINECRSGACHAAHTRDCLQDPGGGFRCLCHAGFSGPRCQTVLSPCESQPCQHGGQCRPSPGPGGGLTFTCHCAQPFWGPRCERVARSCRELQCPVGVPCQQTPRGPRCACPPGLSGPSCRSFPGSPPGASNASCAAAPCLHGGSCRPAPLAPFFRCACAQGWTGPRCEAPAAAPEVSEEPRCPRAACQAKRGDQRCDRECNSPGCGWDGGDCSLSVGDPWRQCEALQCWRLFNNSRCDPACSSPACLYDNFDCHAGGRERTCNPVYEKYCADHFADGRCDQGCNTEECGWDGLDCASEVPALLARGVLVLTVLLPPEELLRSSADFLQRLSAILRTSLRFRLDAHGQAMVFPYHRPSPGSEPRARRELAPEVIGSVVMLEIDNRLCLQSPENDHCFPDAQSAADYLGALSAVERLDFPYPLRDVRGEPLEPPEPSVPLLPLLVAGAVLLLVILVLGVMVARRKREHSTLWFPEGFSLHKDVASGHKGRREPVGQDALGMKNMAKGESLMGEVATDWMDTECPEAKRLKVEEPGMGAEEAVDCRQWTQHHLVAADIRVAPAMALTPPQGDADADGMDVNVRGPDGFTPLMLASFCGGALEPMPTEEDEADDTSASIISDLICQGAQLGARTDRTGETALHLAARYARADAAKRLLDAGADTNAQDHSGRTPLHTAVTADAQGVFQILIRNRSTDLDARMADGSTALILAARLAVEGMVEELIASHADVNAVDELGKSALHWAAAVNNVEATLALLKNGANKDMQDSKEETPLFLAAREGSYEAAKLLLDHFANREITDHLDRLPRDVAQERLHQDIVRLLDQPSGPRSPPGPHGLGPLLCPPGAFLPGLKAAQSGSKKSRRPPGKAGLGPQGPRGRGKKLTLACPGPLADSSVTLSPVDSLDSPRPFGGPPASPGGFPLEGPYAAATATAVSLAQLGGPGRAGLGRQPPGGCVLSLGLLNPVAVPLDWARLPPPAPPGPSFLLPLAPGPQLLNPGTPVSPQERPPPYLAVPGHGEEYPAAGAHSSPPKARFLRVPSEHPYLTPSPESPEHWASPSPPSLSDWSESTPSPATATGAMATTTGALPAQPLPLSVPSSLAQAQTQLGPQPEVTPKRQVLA
Chain of Torsin-1A-interacting protein 2 (Homo sapiens) (Q8NFQ8 whole entry, looked up): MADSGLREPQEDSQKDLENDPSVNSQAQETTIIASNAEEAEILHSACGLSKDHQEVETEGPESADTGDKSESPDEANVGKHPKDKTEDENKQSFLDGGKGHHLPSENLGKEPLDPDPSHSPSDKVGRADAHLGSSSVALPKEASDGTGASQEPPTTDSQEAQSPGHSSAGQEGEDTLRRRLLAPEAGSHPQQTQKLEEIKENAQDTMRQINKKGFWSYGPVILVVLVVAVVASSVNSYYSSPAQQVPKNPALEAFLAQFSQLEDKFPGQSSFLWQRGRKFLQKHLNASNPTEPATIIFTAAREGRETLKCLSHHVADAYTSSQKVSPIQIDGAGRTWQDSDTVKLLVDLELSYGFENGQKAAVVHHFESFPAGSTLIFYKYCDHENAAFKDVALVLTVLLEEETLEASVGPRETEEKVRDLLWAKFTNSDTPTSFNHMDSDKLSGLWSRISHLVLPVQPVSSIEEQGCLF

In the case of `CCOC(=O)C[C@H]1[C@H](OC(=O)Cc2ccc3c(c2)OCO3)[C@@H](NC(=O)C2CCCCC2)c2cc(OCCCO)ccc2N1C(=O)c1ccccc1`, the composite z-score in experiment [1] is 1.05; in experiment [5], 0.618; in [7] it was -0.248; in experiment [8] it was 0.0367; in experiment [9], 0.255; in experiment [10], -0.0452. The z-score was 0.193 (inactive) in experiment [2], -0.432 (inactive) in experiment [3], 0.36 (inactive) in experiment [4] and 2.58 (inactive) in experiment [6].

`CCOC(=O)C1=CC[C@@H](c2ccccc2F)N(S(=O)(=O)c2ccc(C)cc2)[C@H]1c1ccccc1`: the composite z-score was 1.12 in [1]; 2.72 in [5]; -0.0551 in [7]; 0.63 in experiment [8]; 0.812 in [9]; -0.101 in experiment [10]. For the same compound, the z-score in experiment [2] is -0.0047 (inactive); in experiment [3], 1.29 (inactive); in experiment [4], 0.151 (inactive); in experiment [6] it was -0.818 (inactive).

Take `CCCC[C@@H]1C[C@H]1[C@@H](NC(=O)c1cccs1)c1ccccc1C(F)(F)F`: the composite z-score in [1] was 0.72; in [5], 3.12; in [7], 0.0864; in [8], -0.597; in experiment [9], 0.168; in experiment [10], 0.0695. In addition, the z-score was 0.0064 (inactive) in experiment [2], -1.94 (inactive) in experiment [3], 1.08 (inactive) in experiment [4] and -0.0873 (inactive) in experiment [6].

Consider `O=C1O[C@H](c2ccccc2)[C@H](c2ccccc2)N2[C@H]1[C@@H](C(=O)O)[C@]1(C(=O)Nc3ccc(C#CCCO)cc31)[C@H]2c1ccccc1OCCO`, for which the composite z-score is 1.09 in experiment [1]; 2.97 in [5]; -0.13 in experiment [7]; 0.55 in [8]; 0.116 in [9]; -0.204 in experiment [10]. For the same compound, the z-score in experiment [2] is 0.642 (inactive); in [3], -0.495 (inactive); in experiment [4] it was 0.224 (inactive); in experiment [6] it was 0.18 (inactive).

For the compound `COc1ccc([Si](C)(C)[C@@H]2[C@@H](CCO)O[C@]3(C(=O)N(Cc4cccc(NC(=O)[C@H](C)O)c4)c4ccccc43)[C@H]2C)cc1`, the composite z-score in [1] is 1.54; in experiment [5], 2.84; in experiment [7], -0.159; in [8], 0.474; in experiment [9] it was 0.662; in [10], -0.152. Moreover, the z-score in experiment [2] is 1.84 (inactive); in [3], 0.193 (inactive); in [4] it was 34.6 (active); in [6], -0.327 (inactive).

For `CCCCC(O)C1C=CC2C(=O)N(C)C(=O)C2N1N(c1ccccc1)c1ccccc1` (stereo not given), the composite z-score in experiment [1] is 1.56; in experiment [5], 3.1; in [7] it was -0.0441; in [8], -0.0371; in [9] it was 1.1; in experiment [10] it was 0.111. Besides, the z-score is -0.0289 (inactive) in experiment [2], 0.483 (inactive) in experiment [3], 0.251 (inactive) in experiment [4] and -1.8 (inactive) in [6].

As to `CCCCN1CC=CC23O[C@@H]4/C=C\CCCOC(=O)C4[C@H]2C(=O)N(CCO)[C@@H]3C1=O` (stereo not given in full), the composite z-score in [1] was -0.328; in experiment [5], 3.01; in [7], -0.212; in [8] it was -1.03; in experiment [9], -0.968; in experiment [10], -0.385. Also, the z-score in experiment [2] was 0.812 (inactive); in experiment [3] it was -0.0784 (inactive); in experiment [4] it was -0.0859 (inactive); in [6], 2.12 (inactive).

With `CCCNC(=O)[C@@]1(C)c2ccccc2C(=O)N(c2ccc(C)cn2)[C@H]1c1ccc(CO)cc1`, the composite z-score was -0.266 in [1]; 3.4 in experiment [5]; -0.0352 in experiment [7]; 0.146 in experiment [8]; -0.0421 in [9]; -0.0828 in experiment [10]. Besides, the z-score in [2] is -0.788 (inactive); in experiment [3], -0.164 (inactive); in [4], -0.145 (inactive); in experiment [6] it was -0.618 (inactive).

In the case of `C=CCN1C(=O)[C@]2(CCC(=O)OC(C)(C)C)N=C(c3ccc(OCCCO)cc3)O[C@@H]2c2ccccc21`, the composite z-score in [1] amounted to 1.08; in experiment [5], 2.02; in experiment [7], 0.128; in experiment [8] it was 0.501; in experiment [9] it was 0.772; in experiment [10], 0.401. The z-score is -2.22 (inactive) in experiment [2], -1.56 (inactive) in experiment [3], 3.46 (inactive) in experiment [4] and 1.06 (inactive) in experiment [6].

On to `O=C(O)[C@@H]1[C@@H]2C(=O)N(c3ccccc3)C(=O)[C@@H]2C[C@@H]1Sc1ccccc1`, for which the composite z-score is -1.41 in experiment [1]; 0.758 in experiment [5]; 0.251 in experiment [7]; -1.71 in experiment [8]; -1.56 in [9]; 0.196 in [10]. Moreover, the z-score in experiment [2] is 0.752 (inactive); in experiment [3], 1.68 (inactive); in experiment [4], 1.53 (inactive); in experiment [6], -0.686 (inactive).

Take `NC(=O)[C@H]1[C@@H]2C(=O)O[C@@H](c3ccccc3)[C@@H](c3ccccc3)N2[C@@H](c2ccc(OCCO)cc2)[C@]12C(=O)Nc1ccc(C#CCCO)cc12`: the composite z-score in [1] was 1.41; in experiment [5], 1.7; in experiment [7], -0.0636; in experiment [8], 0.425; in experiment [9] it was 0.164; in [10], 0.0932. Further, the z-score in experiment [2] is 1.62 (inactive); in [3], 0.547 (inactive); in experiment [4], 3.63 (inactive); in experiment [6] it was -0.595 (inactive).

Turning to `COCCOC(=O)N1C(=O)[C@@]2(c3cc(C#CCCO)ccc31)[C@H](c1ccc(OCCO)cc1)N1[C@H](c3ccccc3)[C@H](c3ccccc3)OC(=O)[C@H]1[C@@H]2C(=O)Nc1nc2ccccc2s1`, the composite z-score in [1] is 1.42; in experiment [5], 1.26; in experiment [7] it was 0.151; in experiment [8], 1.13; in experiment [9], 1.08; in [10] it was 0.197. Besides, the z-score was 1.61 (inactive) in [2], 1.26 (inactive) in [3], 2.48 (inactive) in [4] and 0.235 (inactive) in experiment [6].

In the case of `CO[C@H]1O[C@H](CO)[C@@H](OC(=O)Nc2ccc(Br)cc2)[C@@H]2OC(=O)[C@@H](Cc3ccccc3)C/C=C/C[C@H](Cc3ccccc3)C(=O)O[C@@H]12`, the composite z-score is 1.44 in [1]; 2.01 in [5]; 0.0378 in experiment [7]; 0.202 in [8]; 0.464 in experiment [9]; -0.0668 in experiment [10]. In addition, the z-score in [2] is 1.1 (inactive); in experiment [3] it was -0.295 (inactive); in experiment [4], 3.58 (inactive); in [6], 1.03 (inactive).

As to `O=C(NCCN1CCOCC1)[C@@H]1c2ccccc2C(=O)N(C2Cc3ccccc3C2)[C@H]1c1ccc(CO)cc1`, the composite z-score in [1] was 0.925; in experiment [5], 3.2; in experiment [7], -0.0145; in [8] it was -0.398; in experiment [9], 0.123; in [10], -0.214. For the same compound, the z-score in [2] was -2.95 (inactive); in experiment [3], -0.534 (inactive); in [4], -0.979 (inactive); in experiment [6], 1.78 (inactive).

`CCOC(=O)C1=C[C@@H](C(C)(C)C)N(S(=O)(=O)c2ccc(C)cc2)[C@H]1c1cccc2ccccc12`: the composite z-score was 0.735 in [1]; 2.36 in [5]; -0.034 in [7]; 0.171 in experiment [8]; 1.09 in experiment [9]; -0.0828 in experiment [10]. Also, the z-score in [2] is 2.23 (inactive); in experiment [3], 2.75 (inactive); in experiment [4], 2.97 (inactive); in [6], -0.296 (inactive).

`CC(C)N1C(=O)C[C@@](C(=O)NC2CC2)(c2ccc([N+](=O)[O-])cc2)[C@H]1c1ccc(CO)cc1`: the composite z-score in experiment [1] was 0.978; in experiment [5] it was 3.25; in [7], 0.0702; in experiment [8], -1.15; in [9], -0.46; in [10], -0.281. Further, the z-score in experiment [2] was -0.195 (inactive); in [3] it was -1.08 (inactive); in experiment [4], 0.601 (inactive); in experiment [6], 0.718 (inactive).

As to `CCCC#C[Si](O[C@H](CC)c1cn([C@H](C)c2ccccc2)nn1)(C(C)C)C(C)C`, the composite z-score came to 0.817 in experiment [1]; 1.05 in experiment [5]; 0.0539 in [7]; 0.316 in experiment [8]; 0.579 in [9]; 0.359 in experiment [10]. Also, the z-score is -0.764 (inactive) in experiment [2], -10.2 (active) in experiment [3], -3.25 (inactive) in [4] and 2.37 (inactive) in experiment [6].
